Reference: PubChem BioAssay (Tox21)
Where “and” joins values, the source holds several entries; their conditions need not be identical. Identical values can stand only once. Results filed as inconclusive are left out. Entries that show only a call come without a potency. The source holds several records for some structures; these can differ, active in one and inactive in another. Calls of active or inactive are those of the source. The call rests on the fitted dose curve.

Assay: p53 small molecule agonists, cell-based qHTS assay with rat liver microsomes: qHTS cell viability counter screen (AID 1963580); further: nearly all actives have a fitted effect of over 45% in size
Method in brief: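 Rat liver microsome (0.5 mg/mL final) and NADPH (0.5 mg/mL final) co-incubation with compounds for 16 h at 37 C on HCT-116 p53RE-bla cells; cytotoxicity taken from intracellular ATP luminescence.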
Potency means the concentration at half of the fitted maximal effect.

Structure (SMILES) | Potency | activity change, negative = cytotoxicity
C=CC(C)(CCC=C(C)C)OC(=O)CC (centres undefined) | inactive | 
OCCCCl | inactive | 
CCCCC(CC)COCCO (centres undefined) | inactive | 
CCC(N)(CO)CO | inactive | 
OCC(CO)N[C@H]1C[C@](O)(CO)[C@@H](O)[C@H](O)[C@H]1O | inactive | 
NCCO | inactive and 32.4 µM (active) | 
CC(C)(C)S | inactive | 
CCCCCCCOC(C)=O | inactive | 
C/C=C/c1ccc(OC)c(OC)c1 | inactive | 
CCC(=O)OC(C)c1ccccc1 (centres undefined) | inactive | 
CCCCC(CC)COC(=O)c1ccc(O)cc1 (centres undefined) | 45.8 µM (active) | 
O=[N+]([O-])c1ccc2c(c1)Cc1ccccc1-2 | inactive | 
CCCCCCCCCCCCCC | inactive | 
CN1C(=O)CC(C)(c2ccccc2)C1=O (centres undefined) | inactive | 
COC(CC(C)CCCC(C)(C)O)OC (centres undefined) | inactive | 
CC(C)C(=O)c1c(C(C)C)nn2ccccc12 | inactive | 
N#[N+]c1ccc2c(S(=O)(=O)[O-])cccc2c1O | inactive | 
CCCN1CCCC[C@H]1C(=O)Nc1c(C)cccc1C | inactive | 
COC(=O)c1ccc(C)cc1C1=NC(C)(C(C)C)C(=O)N1 (centres undefined) | inactive | 
COC(=O)c1cc(Cl)c(NC(C)=O)cc1OC | inactive | 
CC(O)C(CO)C(C)O (centres undefined) | inactive | 
Oc1ccc(Cl)cc1Sc1cc(Cl)ccc1O | 45.7 µM (active) and inactive | 
CC[C@H]1CN2CCc3cc(OC)c(OC)cc3[C@@H]2C[C@@H]1C[C@H]1NCCc2cc(OC)c(OC)cc21 | inactive | 
CC(=O)O[C@]1(C(C)=O)CC[C@H]2[C@@H]3C=C(C)C4=CC(=O)CC[C@]4(C)[C@H]3CC[C@@]21C | inactive | 
CC(C)N=C=NC(C)C | inactive | 

Structure (SMILES) | Potency | activity change, negative = cytotoxicity
Nc1cccc2c1CN(C1CCC(=O)NC1=O)C2=O (centres undefined) | inactive | 
Oc1ccc(OCc2ccccc2)cc1 | inactive | 
O=C(O)CCCCCCCCCCCC(=O)O | inactive | 
Cc1c(O)cccc1C(=O)N[C@@H](CSc1ccccc1)[C@H](O)CN1C[C@H]2CCCC[C@H]2C[C@H]1C(=O)NC(C)(C)C | inactive | 
Oc1ccccc1O | inactive | 
O=C(O)c1cc(-c2ccccc2)nc2ccccc12 | inactive | 
CCCCNc1ccccc1 | inactive | 
CN(C)CCC=C1c2ccccc2CCc2ccccc21 | inactive | 
[Cl][In]([Cl])[Cl] | inactive | 
O=C(O)CCS | inactive | 
C=CC(O)CCCCC (centres undefined) | inactive | 
COc1ccc2cccc(CCNC(C)=O)c2c1 | inactive | 
N[C@H](C(=O)O)c1ccc(O)cc1 |  | 4.85% [at 13.5 µM] (inactive)
COC(=O)c1ccccc1C(=O)c1ccc(OCCN2CCCCC2)cc1 | inactive | 
O=C(OC(=O)c1ccccc1)c1ccccc1 | inactive | 
CC(=O)c1ccc(O)c(C(N)=O)c1 | inactive | 
CC(C)(c1ccccc1)c1ccc(Nc2ccc(C(C)(C)c3ccccc3)cc2)cc1 | inactive | 
CC1=CCC(C(C)(C)O)CC1 (centres undefined) | inactive | 
O=C1CCC(=O)O1 | inactive | 
Cc1ccc(S(=O)(=O)NC(=O)NC2CCCCCCC2)cc1 | inactive | 
CC(C)C(=O)OC(=O)C(C)C | inactive | 
c1ccc2c(c1)CCc1ccccc1N2 | inactive | 
C[N+](C)(C)CC(O)CCl (centres undefined) | inactive | 
C=CC(C)CCC=C(C)C (centres undefined) | inactive | 
